Screen size: about 310,000 compounds; about 14,000 (4.5%) showed an effect of 50% or more. Effects have a minus sign here. The sample holds strong results, similar compounds and a random draw of the others, so the mix is not that of the screen.
The compounds below were run against human ether-à-go-go-related gene (hERG) potassium channel (human, UniProt Q12809) (assay: primary screen, population patch clamp on CHO cells stably expressing hERG; higher = less effect of the substance).
Sequence of human ether-à-go-go-related gene (hERG) potassium channel (Q12809 whole entry, looked up): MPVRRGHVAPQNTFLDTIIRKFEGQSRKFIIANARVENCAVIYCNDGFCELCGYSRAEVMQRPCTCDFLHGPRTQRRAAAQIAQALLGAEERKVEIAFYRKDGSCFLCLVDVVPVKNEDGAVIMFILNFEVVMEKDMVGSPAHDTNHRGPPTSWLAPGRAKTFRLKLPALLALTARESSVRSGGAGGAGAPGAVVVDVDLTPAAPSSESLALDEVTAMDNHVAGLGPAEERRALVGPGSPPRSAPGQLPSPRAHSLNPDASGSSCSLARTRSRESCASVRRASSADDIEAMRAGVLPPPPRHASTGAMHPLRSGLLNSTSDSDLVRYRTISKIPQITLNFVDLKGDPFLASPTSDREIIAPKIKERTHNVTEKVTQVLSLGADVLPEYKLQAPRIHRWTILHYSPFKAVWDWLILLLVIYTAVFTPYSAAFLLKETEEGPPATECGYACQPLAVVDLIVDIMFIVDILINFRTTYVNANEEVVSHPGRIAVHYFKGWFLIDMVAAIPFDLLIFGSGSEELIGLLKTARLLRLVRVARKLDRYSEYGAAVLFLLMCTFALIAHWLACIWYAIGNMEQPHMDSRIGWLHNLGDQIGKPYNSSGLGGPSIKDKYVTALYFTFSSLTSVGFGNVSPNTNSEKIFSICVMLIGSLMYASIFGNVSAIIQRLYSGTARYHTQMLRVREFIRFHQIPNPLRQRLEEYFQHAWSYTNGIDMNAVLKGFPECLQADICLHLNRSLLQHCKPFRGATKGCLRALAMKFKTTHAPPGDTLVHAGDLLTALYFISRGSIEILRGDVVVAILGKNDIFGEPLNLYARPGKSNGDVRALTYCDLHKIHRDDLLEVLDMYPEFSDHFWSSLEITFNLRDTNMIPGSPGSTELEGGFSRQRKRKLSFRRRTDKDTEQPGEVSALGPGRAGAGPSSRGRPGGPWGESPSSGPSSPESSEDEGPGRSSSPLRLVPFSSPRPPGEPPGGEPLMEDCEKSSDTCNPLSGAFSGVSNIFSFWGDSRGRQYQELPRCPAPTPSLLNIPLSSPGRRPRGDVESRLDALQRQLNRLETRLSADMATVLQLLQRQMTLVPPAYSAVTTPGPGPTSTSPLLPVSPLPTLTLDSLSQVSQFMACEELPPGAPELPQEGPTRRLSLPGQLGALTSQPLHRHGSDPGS
In the case of `CCN1CCc2c(C#N)c(N3CCCCC3)nc(NCc3ccccc3)c2C1`, the “hERG current change (%, negative = inhibition) at 10uM” value is reported as -39.8%.
`O=C(O)CSc1nnc(Cc2ccccc2)n1-c1ccccc1` was tested, and the “hERG current change (%, negative = inhibition) at 10uM” value was 5.74%.
With `COc1ccc(C)cc1NC(=O)CCN1CCN(C/C=C/c2ccccc2)CC1` the “hERG current change (%, negative = inhibition) at 10uM” value was -77.1%.
In the case of `COc1ccc(CN2CCCC(C(=O)N3CCCCC3)C2)cc1OC.O=C(O)C(=O)O` (stereo not shown), the “hERG current change (%, negative = inhibition) at 10uM” value is reported as -25.5%.
In the case of `Cc1ccc2c(c1)N(CCCC(=O)NCCC1=CCCCC1)C(=O)CO2`, the “hERG current change (%, negative = inhibition) at 10uM” value is reported as -9.81%.
`Cc1c(Cl)cccc1NC(=O)CNC(=O)c1ccc(F)cc1` was tested, and the “hERG current change (%, negative = inhibition) at 10uM” value was 27.4%.
With `O=C1C2CCCN2C(=O)N1CCCCN1CCN(CCO)CC1` (stereo not shown) the “hERG current change (%, negative = inhibition) at 10uM” value was -14.9%.
`O=C1NN(c2cccc(Br)c2)C(=O)/C1=C\c1ccc(O)cc1` was tested, and the “hERG current change (%, negative = inhibition) at 10uM” value was 12%.
In the case of `COc1ccc(-c2cc(C(F)F)n3ncc(C(=O)N4CCN(C(=O)c5ccco5)CC4)c3n2)cc1`, the “hERG current change (%, negative = inhibition) at 10uM” value is reported as -34.8%.
`CCOC(=O)c1c[nH]c2ccc3ccccc3c2c1=O` was tested, and the “hERG current change (%, negative = inhibition) at 10uM” value was 13%.
`Cc1cc(C(=O)NC2CC(C)(C)Cc3c2cnn3-c2ccc(F)cc2)no1` (stereo not shown) was tested, and the “hERG current change (%, negative = inhibition) at 10uM” value was -32.8%.
With `COc1ccc(OC)c(-c2c(=O)n(OCc3ccccc3Br)c3ccccc3[n+]2[O-])c1` the “hERG current change (%, negative = inhibition) at 10uM” value was 11.5%.
With `CN(Cc1ccc(C(F)(F)F)cc1)C(=O)c1ccc(Oc2ccccc2)cc1` the “hERG current change (%, negative = inhibition) at 10uM” value was 13.1%.
In the case of `Cc1ccc(C(C(=O)NCc2ccccc2)N(C(=O)c2csnn2)c2cccc3ccccc23)o1` (stereo not shown), the “hERG current change (%, negative = inhibition) at 10uM” value is reported as -13.2%.
With `CCOC(=O)CNC(=O)CSc1nnc(-c2cccc(OC)c2)n1CC` the “hERG current change (%, negative = inhibition) at 10uM” value was 7.24%.
In the case of `O=[N+]([O-])c1ccc2[nH]cc(S(=O)(=O)N3CCN(c4cccc(Cl)c4)CC3)c2c1`, the “hERG current change (%, negative = inhibition) at 10uM” value is reported as 16.3%.
In the case of `CCC(=O)Nc1ccc2c(c1)nc(CN1CCCCC1)n2C`, the “hERG current change (%, negative = inhibition) at 10uM” value is reported as 15%.
`Cc1ccc(C(=O)Nc2nc(N)n(-c3ccccc3)n2)cc1` was tested, and the “hERG current change (%, negative = inhibition) at 10uM” value was -0.817%.
For `Cl.OC(COc1ccccc1F)CN1CCC(Cc2ccccc2)CC1` (stereo not shown), the “hERG current change (%, negative = inhibition) at 10uM” value was -76.2%.
In the case of `O=S(=O)(c1ccc(F)cc1)N1CCN(c2ccccc2)CC1`, the “hERG current change (%, negative = inhibition) at 10uM” value is reported as -6.53%.
In the case of `CN(C)CCCN(C(=O)c1cccs1)c1nc2cc3c(cc2s1)OCO3.Cl`, the “hERG current change (%, negative = inhibition) at 10uM” value is reported as -56.8%.
`CCOC(=O)N1CCN(c2nc(-c3ccco3)cc(C(F)(F)F)n2)CC1` was tested, and the “hERG current change (%, negative = inhibition) at 10uM” value was -3.17%.
For `Fc1ccccc1CCNCc1ccccc1`, the “hERG current change (%, negative = inhibition) at 10uM” value was 5.42%.
`OCC1(Cc2ccc(Cl)cc2)CCN(Cc2ccccc2F)CC1` was tested, and the “hERG current change (%, negative = inhibition) at 10uM” value was -69.2%.
With `CC1Cc2ccccc2N1S(=O)(=O)c1cccc(C(=O)NCCCO)c1` (stereo not shown) the “hERG current change (%, negative = inhibition) at 10uM” value was -27.9%.
In the case of `CCOC(=O)N1CCN(C(=O)COc2cccc3c2CCN(Cc2ccc(F)cc2)C3=O)CC1`, the “hERG current change (%, negative = inhibition) at 10uM” value is reported as -61%.
In the case of `O=C(COC(=O)c1ccc(Br)o1)Nc1cccc(S(=O)(=O)N2CCCCCC2)c1`, the “hERG current change (%, negative = inhibition) at 10uM” value is reported as -14.9%.
`Nc1nc(NC(=O)/C=C/c2ccc(F)cc2)nn1-c1ccccc1` was tested, and the “hERG current change (%, negative = inhibition) at 10uM” value was -53.4%.
In the case of `O=C(CCNC(=O)c1ccco1)Nc1ccc(Cl)c(C(F)(F)F)c1`, the “hERG current change (%, negative = inhibition) at 10uM” value is reported as -16.3%.
In the case of `Cc1cccc2cc(CN(CCCO)C(=O)Nc3cccc(Cl)c3)c(=O)[nH]c12`, the “hERG current change (%, negative = inhibition) at 10uM” value is reported as -28.4%.
With `CCn1ccnc1CN(C)C(=O)CCc1nnc(CCCc2ccccc2)o1` the “hERG current change (%, negative = inhibition) at 10uM” value was -7.7%.
For `O=C(CCOc1ccccc1)N1CCN(S(=O)(=O)c2cccs2)CC1`, the “hERG current change (%, negative = inhibition) at 10uM” value was -9.15%.
In the case of `CCOC(=O)C1CCCN(C(=O)c2cc3ccc(OC)cc3[nH]2)C1` (stereo not shown), the “hERG current change (%, negative = inhibition) at 10uM” value is reported as 6.4%.
`COc1ccc(Cc2nnc(SCC(=O)Nc3ccc(N4CCOCC4)cc3)n2C)cc1` was tested, and the “hERG current change (%, negative = inhibition) at 10uM” value was 8.93%.
`O=C(NCc1ccc2c(c1)OCO2)c1ccc2c(c1)OCCO2` was tested, and the “hERG current change (%, negative = inhibition) at 10uM” value was 8.03%.
`CN(CCOc1ccc(Cl)cc1)Cc1cccc(S(=O)(=O)N(C)C)c1` was tested, and the “hERG current change (%, negative = inhibition) at 10uM” value was -56.5%.
For `CN(C)CCOc1ccccc1C(C)(C)C.O=C(O)C(=O)O`, the “hERG current change (%, negative = inhibition) at 10uM” value was 5.47%.
With `Cc1ccsc1C(=O)NNC(=O)COc1ccccc1Cl` the “hERG current change (%, negative = inhibition) at 10uM” value was 16.9%.
With `CC(C)n1cc(C(=O)N2CCCC(N3CCN(c4ccc(F)cc4)CC3)C2)cn1` (stereo not shown) the “hERG current change (%, negative = inhibition) at 10uM” value was -34.9%.
In the case of `Cc1nc(CN(C)C(=O)C2CCC(=O)N(CCc3cccc(F)c3)C2)cs1` (stereo not shown), the “hERG current change (%, negative = inhibition) at 10uM” value is reported as -7.62%.
For `CCN(CC)S(=O)(=O)c1cccc(C(=O)NCCCN2CCOCC2)c1`, the “hERG current change (%, negative = inhibition) at 10uM” value was 9.9%.
In the case of `COCCn1c(=O)[nH]c2cc(C(=O)NCC3CCCO3)ccc2c1=O` (stereo not shown), the “hERG current change (%, negative = inhibition) at 10uM” value is reported as -7.76%.
In the case of `CCOC(=O)c1c(NC(=O)c2cccs2)sc(C(=O)N2CCOCC2)c1C`, the “hERG current change (%, negative = inhibition) at 10uM” value is reported as -55.5%.
For `CCOC(=O)c1c(C)nsc1NC(=O)C1CCCCC1`, the “hERG current change (%, negative = inhibition) at 10uM” value was 17.3%.
With `CCN1CCN(c2cc(C)c3cc(NC(=S)N4CCN(c5ccccc5)CC4)ccc3n2)CC1` the “hERG current change (%, negative = inhibition) at 10uM” value was -0.088%.
In the case of `COCc1cc(OC(=O)N(C)C)nc2c1c(C)nn2C`, the “hERG current change (%, negative = inhibition) at 10uM” value is reported as -9.48%.
For `CCOc1ccc(Br)cc1C(=S)N1CCCC1`, the “hERG current change (%, negative = inhibition) at 10uM” value was 9.29%.
`CCCN(CC1CC1)C(=S)Nc1ccc(C(C)=O)cc1` was tested, and the “hERG current change (%, negative = inhibition) at 10uM” value was 0.105%.
In the case of `COc1ccc(OC)c(C2Nc3ccccc3NC3=C2C(=O)CC(C)(C)C3)c1` (stereo not shown), the “hERG current change (%, negative = inhibition) at 10uM” value is reported as 15.4%.
`CCOC(=O)C1CCCN(CC(=O)Nc2c(C(=O)OC)[nH]c3ccc(C)cc23)C1` (stereo not shown) was tested, and the “hERG current change (%, negative = inhibition) at 10uM” value was -36.1%.
With `Br.CCC(C)N1Cc2ccccc2C1=N` (stereo not shown) the “hERG current change (%, negative = inhibition) at 10uM” value was 2.75%.
In the case of `Cc1cccc(N/C(=N/S(=O)(=O)c2ccccc2)c2ccccc2)n1`, the “hERG current change (%, negative = inhibition) at 10uM” value is reported as -24.9%.
With `O=C(NC1CCN(Cc2ccccc2)CC1)c1cncc(Br)c1` the “hERG current change (%, negative = inhibition) at 10uM” value was -64.1%.
For `CC(=O)NCCc1ccc(S(=O)(=O)NCc2ccc3c(c2)OCO3)cc1`, the “hERG current change (%, negative = inhibition) at 10uM” value was 2.45%.
For `CCOCC(=O)Nc1cc([N+](=O)[O-])ccc1OC`, the “hERG current change (%, negative = inhibition) at 10uM” value was 15.7%.

From PMC4336329 (PLoS ONE, 2015)
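Further: peak tail current of the secondary pulse compared with the same well before compound.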
